High-throughput results: PubChem, Broad Institute
Rows were chosen to be rich in hits. Some 3.4% of all compounds tested hit in one or more screens of this group.
Vif inh = HIV Vif self-association inhibitors, primary screen, imaging, HEK293T, single point. HEK293T cells, Vif self-association by quenched fluorescence, 24 h. inhibition, % at 7.49 µM. actives 0.35% (n = 340,000); in the data active means inhibition above about 50%, passing the limit was not always enough; inconclusive means no clear call, values can overlap the other calls; inactive means below about 31%
HSF-1 act = HSF-1 activators, primary screen, NIH3T3-HGL cells, MG132 stress, luminescence, single point; NIH3T3-HGL HSF-1 luciferase reporter, 8 h; 100% = twice DMSO control signal; activation, % at 9 µM; actives 1.7% (n = 300,000); AID 504408, 2011;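 active means mean replicate activation of at least 50% with a set share of replicates each reaching 50%; inconclusive means only one of those two conditions met; inactive means mean below 50% and too few replicates reaching it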;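 further: 0% = median of the neutral control wells and 100% = twice that signal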
esBAF inh = Bmi1 luciferase reporter increase in mESCs, primary screen, esBAF inhibitor project, mouse ES cells, Bmi1 luciferase knock-in, single point; actives 2% (n = 350,000); 24 h; 100% = twice the neutral-well signal; reporter increase, % at 12.5 µM; in the data active means activation above about 40%; inconclusive means no clear call, values can overlap the other calls;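 further: 0% = median of the plate's neutral control wells and 100% = double that signal; a rise in the Bmi1 reporter signal indicates esBAF inhibition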
HSF1 inhib = HSF1 inhibitors in luciferase reporter cells, primary screen, cell-based, NIH3T3, luminescence. activity change, negative = inhibition, % at 7.5 µM (by protocol). NIH3T3-HGL HSE-luciferase, MG132-induced, luminescence 8 h; hits give low values. actives 0.77% (n = 300,000). AID 2098, 2009;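 active means more than half of replicate wells show activity change below -50%, luminescence cut by over half; inconclusive means some wells, but at most half, below -50%; inactive means no replicate well below -50%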;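 further: luciferase reports HSF-1 transcriptional activity via heat shock element; 0% = median of DMSO wells and -100% = zero luminescence signal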
The depositor's hits bear a star; i = inactive; ? = inconclusive; · = no result given.

SMILES	Vif inh	HSF-1 act	esBAF inh	HSF1 inhib
CN(c1ccccc1)S(=O)(=O)c1nnc(NC(=O)COc2ccccc2F)s1	-8.5	-78.2	-3.1	-72.1*
C/C=C/c1ccc2c(c1)O[C@H](CN(C)C(=O)Nc1ccc(C(F)(F)F)cc1)[C@@H](C)CN([C@@H](C)CO)S2(=O)=O	·	·	0.4	·
COc1ccc(-c2cn(CC3CCCCC3)nn2)cc1	-4.9	-1.1	66.7*	14.4
Cc1noc(C)c1NC(=O)N(C)C[C@@H]1OCCCC[C@@H](C)Oc2ccc(NS(=O)(=O)c3cccs3)cc2C(=O)N([C@H](C)CO)C[C@H]1C	·	·	-10.1	·
O=C(c1ccccc1F)N1CC[C@@H]2[C@H](CO)Nc3ccc(C#Cc4ccccc4)cc3[C@@H]21	·	·	1.2	·
Cc1ccc(C(=O)Nc2ccc(Cl)cc2C(F)(F)F)c(Cl)c1	4.5	5.7	·	11.4
Cc1ccc(S(=O)(=O)N2C[C@@H](O)COC[C@@H]3O[C@@H](CC(=O)NCCN4CCCCC4)CC[C@H]32)cc1	·	·	3.4	·
COc1ccc(C2=NOC(CN3C(=O)c4ccccc4S3(=O)=O)C2)cc1 (centres undefined)	10.7	71.5*	22.6	39.8
Cc1onc(-c2c(Cl)cccc2Cl)c1C(=O)N1C(C)CCCC1C (centres undefined)	7.5	-13.0	2.3	0.5
COc1cc(SC)ccc1C(=O)OCC(=O)NC1CCCCC1	-14.7	-2.2	-4.8	3.6
CO[C@@H]1CN(C)C(=O)c2cc(NC(=O)Nc3ccc(F)cc3)ccc2OC[C@@H](C)N(C(=O)c2cnccn2)C[C@H]1C	·	·	-3.5	·
COC(CNC(=O)C1CCN(C(=O)c2cc3oc(C)cc3n2Cc2c(F)cccc2Cl)CC1)OC	54.8*	9.9	·	3.2
CC(C)NC(=O)N(C)C[C@@H]1Oc2cc(-c3cccnc3)ccc2S(=O)(=O)N([C@@H](C)CO)C[C@H]1C	·	·	5.7	·
CCCCCc1ccc(-c2cn(CC3CCCCC3)nn2)cc1	8.2	-9.6	-1.6	-6.5
Cc1ccc(CC2SC(=Nc3ccccc3)N(c3ccccc3)C2=O)cc1 (centres undefined)	-4.8	59.2*	·	25.6
Cc1ccc([N+](=O)[O-])c(OCCCN2CCC(Cc3ccccc3)CC2)c1	6.0	-70.6	-8.2	-59.6*
COc1ccc(Cl)cc1NC(=S)NCc1ccccn1	-5.9	30.3	·	7.1
c1ccc(-c2cc(N3CCCCCC3)n[nH]2)cc1	16.1	18.8	57.7*	6.5
Cc1ccc(C)c(N2CCN(Cc3nnnn3C3CCCCC3)CC2)c1	-8.0	14.1	-0.2	-5.0
Cc1cccc(Oc2coc3cc(OC(=O)c4cncc(Br)c4)ccc3c2=O)c1	-1.6	19.9	34.3*	5.2
CCC1CCc2sc(C(=O)NCC3CCCO3)cc2C1 (centres undefined)	-10.3	·	66.5*	·
CSc1ncc(C(=O)Nc2ccc(C(C)=O)cc2)c(C)n1	-9.0	8.7	52.1*	2.5
CCCCOC(=O)c1ccc(OC(=O)c2cccnc2)cc1	10.8	13.5	23.2	9.4
CC1CCN(C(=O)CCC(=O)N2CC(C)Oc3ccccc32)CC1 (centres undefined)	-3.4	-11.0	-0.4	1.0
C[C@@H]1CN([C@H](C)CO)C(=O)c2cc(NC(=O)Nc3ccc(F)cc3)ccc2O[C@H]1CN(C)S(=O)(=O)c1cn(C)cn1	·	·	-2.4	·
SMILES	Vif inh	HSF-1 act	esBAF inh	HSF1 inhib
Cc1ccc(-c2nn(-c3ccccc3)cc2CO)cc1	-4.2	16.9	90.1*	1.0
Cc1ccc(OCC(=O)c2cc(C)n(-c3ccccc3)c2C)c([N+](=O)[O-])n1	2.3	-65.2	·	-61.8*
CCC(=O)N1[C@H](CO)[C@@H](c2ccc(-c3ccccc3)cc2)[C@@H]1CN(C)C(C)=O	·	·	1.9	·
CN(C)c1ccc(-c2ccc3c(=O)c4ccccc4n(C)c3c2)cn1	7.5	-2.3	48.7*	8.2
COc1ccccc1NC(=O)Cn1cnc2c1c(=O)n(C)c(=O)n2C	2.1	13.1	-3.8	0.2
O=[N+]([O-])c1cc(-c2cnc3ccccc3n2)ccc1Oc1ccc(Br)cc1	-1.3	21.1	44.2*	21.9
O=C(NCCc1nc2ccccc2[nH]1)/C(=C/c1ccc(F)cc1)NC(=O)c1ccco1	-2.9	63.9*	·	21.8
CNc1nc(-c2ccc(Cl)cc2)cs1	25.8	4.1	51.5*	14.4
Cc1cc(C(=O)Nc2cccc3cccnc23)ccc1[N+](=O)[O-]	-2.3	45.3	49.0*	23.4
CCN(CC(=O)Nc1c(C(=O)OC)[nH]c2ccccc12)c1ccc2c(c1)OCO2	-1.1	-3.1	-2.8	-11.4
CSc1nc2ccc(NC(=O)c3ccco3)cc2s1	-6.9	?	·	20.7
COc1ccc(S(=O)(=O)Nc2ccc3c(c2)CC(=O)N([C@@H](C)CO)C[C@H](C)[C@@H](CN(C)S(C)(=O)=O)O3)cc1	·	·	3.4	·
Cc1ccccc1NC(=O)CC(C)S(=O)(=O)c1ccc2c(c1)NC(=O)CO2 (centres undefined)	-1.2	62.0*	-1.8	17.1
CC(CC(=O)Nc1cccc(F)c1)S(=O)(=O)c1ccc2c(c1)NC(=O)CO2 (centres undefined)	4.7	0.9	-6.1	2.5
COc1ccc(/C=C/C(=O)c2ccc[nH]2)cc1OC	20.2	61.6*	53.3*	33.2
Fc1cccc(Cl)c1Cc1noc(/C=C/c2ccccc2)n1	-1.8	9.6	42.6*	4.5
C[C@@H](O)C#Cc1cnc2c(c1)C(=O)N([C@@H](C)CO)C[C@H](C)[C@H](CN(C)C(=O)CC1CC1)O2	·	·	2.4	·
Cc1cc(C)c(S(=O)(=O)N2CCCC(C(=O)NCCC3=CCCCC3)C2)c(C)c1 (centres undefined)	·	59.9*	-6.0	26.8
COc1ccc(NC(=O)Nc2ccc3c(c2)CC(=O)N([C@H](C)CO)C[C@@H](C)[C@@H](CN(C)Cc2ccc(Oc4ccccc4)cc2)O3)cc1	·	·	-3.4	·
O=C(Nc1cccc2cccnc12)c1cccc([N+](=O)[O-])c1	-2.3	12.3	29.4	14.3
CC(C)c1ccc2nc(NC(=O)C3CC3)sc2c1	-17.8	-11.6	56.7*	4.3
OCC1CCCN(C(=S)Nc2ccc(Oc3ccccc3)cc2)C1 (centres undefined)	-14.7	26.1	82.1*	13.0
COc1ccccc1NC(=O)Cn1c(=O)c(N(C)C)c(N)n(C)c1=O	14.7	-75.6	·	-71.2*
COCC(=O)Nc1ccc2c(c1)OC[C@H](C)N(C(=O)C1CCCC1)C[C@H](C)[C@H](OC)CN(C)C2=O	·	·	-3.0	·
COc1cc(Cl)ccc1OCc1cc(C(=O)N(C)C2CCOC2)no1 (centres undefined)	-2.2	34.2	55.5*	12.2
COc1ccc2c(c1)CC/C(=C\C=C\c1ccccc1OC)C2=O	-15.1	57.9*	12.1	52.9
COc1cc(/C=C2/C(=N)N3C=CSC3=NC2=O)ccc1OCCOc1ccc(NC(C)=O)cc1	60.6*	-30.4	·	-9.9
O=c1[nH]c2ccccc2cc1-c1nnn(-c2ccc(Cl)c(Cl)c2)n1	16.6	9.7	1.2	-2.5
COc1ccc2oc(=O)c(C(=O)Nc3cccc(C)c3)cc2c1	-24.0	?	77.3*	21.7
